Assay [1] is described as follows: qHTS assay for small molecules that induce genotoxicity in human embryonic kidney cells expressing luciferase-tagged ATAD5 (AID 651632). Also: nearly all actives have a fitted effect of over 15% in size. The method in brief: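 Concentration-response screen for ATAD5 upregulation in HEK293T luciferase reporter cells; 16 hr treatment at 37C, then luminescence after 30 min with Amplite at room temperature.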
A short description of assay [2]: qHTS assay for small molecule agonists of the p53 signaling pathway - cell viability (AID 651633; calls by dose curve; also: nearly all actives have a fitted effect of over 30% in size; also: potency is read from the fitted curve at half-maximal effect). The method in brief:
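p53RE-bla cells, seeded at 4,000 per well and rested 5 h at 37 C/5% CO2, received compounds in DMSO for 16 h at 37 C. CellTiter-Glo was then added, and luminescence was read after 30 min at room temperature to gauge cytotoxicity.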

Assay [3] in a line: qHTS assay for small molecules that induce genotoxicity in human embryonic kidney cells expressing luciferase-tagged ATAD5 - cell viability (AID 651634; calls by dose curve; also: nearly all actives have a fitted effect of over 25% in size; also: potency is read from the fitted curve at half-maximal effect). The method in brief:
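15.5 hr compound or vehicle exposure of HEK293T cells expressing luciferase-tagged ATAD5 at 37C; live-cell protease activity is read by fluorescence after 30 min of CellTiter-Fluor.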

The nature of assay [4]: qHTS assay for small molecule disruptors of the mitochondrial membrane potential - cell viability (AID 720634; calls by dose curve;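 also: human HepG2 liver cancer cells; nearly all actives have a fitted effect of over 20% in size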). In outline: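 In this qHTS format, HepG2 cells plated overnight were pinned with compound, incubated 1 hr, and assayed for ATP luminescence with CellTiter-Glo after m-MPI dye addition.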
A general note: In qHTS, concentration-response curves come from the screen itself.

The nature of assay [5]: qHTS assay for small molecule disruptors of the mitochondrial membrane potential (AID 720635). Also: potency is read from the fitted curve at half-maximal effect. In outline:
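HepG2 cells (2,000/well) attached overnight at 37C, then took compound for 1 hr at 37C, 5% CO2. Mito-MPS dye was added for 30 min; fluorescence was read at 490/535 nm (monomers) and 540/590 nm (aggregates).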

A short description of assay [6]: qHTS assay to test for compound auto fluorescence at 590 nm (red) in HepG2 cells (AID 720674). The method in brief:
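Intrinsic compound fluorescence in the red window (Ex/Em 540/590 nm) is measured in attached HepG2 cells exposed for 1 hr, DMSO vehicle as baseline, benchmarked to Rose Bengal sodium.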

The nature of assay [7]: qHTS assay to test for compound auto fluorescence at 535 nm (green) in HepG2 cells (AID 720675).
The nature of assay [8]: qHTS assay to test for compound auto fluorescence at 460 nm (blue) in HEK293 cells (AID 720678). The method in brief:
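Blue-channel (Ex/Em 405/460 nm) intensity measured in HEK293 cultures after overnight compound exposure at 37C; signal expressed relative to triamterene. Cells plated 2,000 per well in 10% dialyzed FBS medium and allowed 4-5 hr to attach.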

Assay [9] in a line: qHTS assay to test for compound auto fluorescence at 590 nm (red) in HEK293 cells (AID 720679). The method in brief: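 Red-channel autofluorescence (Ex/Em 540/590 nm; Rose Bengal sodium reference) was measured after overnight 37C, 5% CO2 exposure of attached HEK293 cells, 2,000 per well in medium with 10% dialyzed FBS.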
Assay [10] in a line: qHTS assay to test for compound auto fluorescence at 460 nm (blue) in HEK293 cell free culture (AID 720681). The method in brief: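 Test compounds were pinned into cell-free culture medium (DMEM with 10% FBS) and fluorescence was read directly at Ex/Em 405/460 nm. Signals were expressed as fluorescence equivalents of triamterene, with DMSO vehicle as control.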
The nature of assay [11]: qHTS assay to test for compound auto fluorescence at 535 nm (green) in HEK293 cell free culture (AID 720682). The method in brief: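 Cell-free medium (DMEM, 10% FBS) receives compound or DMSO by pintool. Plate read directly at Ex 485/Em 535 nm. Signal converted to fluorescein equivalency.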
Assay [12] in a line: qHTS assay to test for compound auto fluorescence at 590 nm (red) in HEK293 cell free culture (AID 720683). In outline: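 Tox21 10K library compounds were pinned into cell-free DMEM with 10% FBS and fluorescence was read at excitation 540 nm. Activity is expressed as Rose Bengal sodium equivalency.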
Assay [13] can be described thus: qHTS assay to test for compound auto fluorescence at 590 nm (red) in HepG2 cell free culture (AID 720684). In outline:
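Ex 540 / Em 590 nm read of compound in cell-free MEM (10% FBS). Rose Bengal sodium reference.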

The nature of assay [14]: qHTS assay to test for compound auto fluorescence at 460 nm (blue) in HepG2 cell free culture (AID 720685). In outline:
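Cell-free plates of MEM plus 10% FBS received 23 nL compound or DMSO vehicle; blue-channel (405/460 nm) intensity scored against triamterene as reference fluorophore.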

Assay [15] is described as follows: qHTS assay to test for compound auto fluorescence at 535 nm (green) in HepG2 cell free culture (AID 720686).
The nature of assay [16]: qHTS assay to test for compound auto fluorescence at 460 nm (blue) in HepG2 cells (AID 720687). The method in brief:
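Cells (2,000/well in MEM with 10% FBS) attached overnight at 37 C, then were exposed to compound or DMSO for 1 hr at 37 C, 5% CO2. Fluorescence read at Ex/Em 405/460 nm, expressed as triamterene-equivalent signal.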

Assay [17] addresses Glucocorticoid receptor (Homo sapiens) (UniProt P04150). Nature of the assay: qHTS assay to identify small molecule agonists of the glucocorticoid receptor (GR) signaling pathway (AID 720691; active = well fitted activation curve with a large enough effect in the signal ratio in the repeat runs, not every such curve was filed as active; the % refers to the signal ratio). The settings on record: GR-bla HeLa, beta-lactamase reporter ratio, 18 h; activation: at 62.4 µM (top of the series). In outline:
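Measures GR pathway activation through a GRE-beta-lactamase reporter stably integrated in HeLa cells, with 18 h compound treatment at 37 C and fluorescence detection using a FRET substrate.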

Assay [18] can be described thus: qHTS assay to test for compound auto fluorescence at 535 nm (green) in HEK293 cells (AID 720680).
Assay [19] deals with Glucocorticoid receptor (Homo sapiens) (UniProt P04150). The assay is described as follows: qHTS assay to identify small molecule antagonists of the glucocorticoid receptor (GR) signaling pathway (AID 720692; active = well fitted inhibition curve with a large enough effect in the signal ratio in the repeat runs, not every such curve was filed as active; the % refers to the signal ratio; also: potency is read from the fitted curve at half-maximal effect). The method in brief: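 Tox21 10K library screened in concentration-response for blockade of dexamethasone (5 nM final)-induced GRE-bla reporter activity in HeLa cells; 18 h treatment, fluorescence read.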
Sequence of Glucocorticoid receptor (Homo sapiens) (P04150 whole entry, looked up): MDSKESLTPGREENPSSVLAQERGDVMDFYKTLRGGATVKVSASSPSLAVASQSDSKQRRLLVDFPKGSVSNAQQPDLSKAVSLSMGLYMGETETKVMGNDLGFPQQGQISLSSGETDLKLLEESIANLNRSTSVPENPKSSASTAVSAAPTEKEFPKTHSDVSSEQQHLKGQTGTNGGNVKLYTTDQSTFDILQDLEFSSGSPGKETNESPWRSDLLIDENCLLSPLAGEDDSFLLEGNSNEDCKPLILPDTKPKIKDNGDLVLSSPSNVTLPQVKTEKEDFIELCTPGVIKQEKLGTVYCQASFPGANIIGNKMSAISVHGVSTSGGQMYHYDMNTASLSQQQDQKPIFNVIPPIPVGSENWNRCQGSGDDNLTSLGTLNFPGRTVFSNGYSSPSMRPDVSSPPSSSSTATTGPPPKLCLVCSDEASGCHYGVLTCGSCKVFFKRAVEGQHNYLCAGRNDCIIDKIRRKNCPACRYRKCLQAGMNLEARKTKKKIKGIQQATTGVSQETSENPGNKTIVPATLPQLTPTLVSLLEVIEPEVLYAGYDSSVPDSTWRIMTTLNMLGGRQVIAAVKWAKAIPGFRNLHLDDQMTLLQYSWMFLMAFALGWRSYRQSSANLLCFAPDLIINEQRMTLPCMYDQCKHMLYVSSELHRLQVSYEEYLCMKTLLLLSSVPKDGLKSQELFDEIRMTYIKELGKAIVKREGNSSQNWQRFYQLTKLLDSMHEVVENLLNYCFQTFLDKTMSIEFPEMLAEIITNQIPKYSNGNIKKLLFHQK

Molecules are shown by their SMILES. “And” between values parts separate entries of the source, which are not always exact repeats. Equal values may be shown once. Records with an inconclusive call do not appear. The source made the active and inactive calls. Unless noted, calls follow the shape of the dose curve; as a rule, active = well fitted curve in the direction sought with a large enough effect in the repeat runs; inconclusive = weak or mixed curves; inactive = no such curve, though single readings can be large; an effect the other way counts as inactive or inconclusive.

As for `Cc1c(C(=O)O)cccc1[N+](=O)[O-]`, the Potency result in assay [1], in [2], in [3], in assay [4], in assay [5] and in [6] was “inactive” each time. Besides, the Potency entry in assay [7], in assay [8], in assay [9], in assay [10], in assay [11] and in assay [12] was “inactive” each time. Also, the Potency entry in assay [13], in assay [14], in assay [15], in assay [16] and in assay [17] was “inactive” throughout.

Turning to `C1CC(COCC2CO2)CCC1COCC1CO1` (stereo not given), the Potency result in assay [1], in assay [2], in [3], in assay [4], in assay [5] and in assay [6] was “inactive” each time. The Potency entry in assay [8], in [9], in assay [18], in [10], in assay [11] and in assay [14] was “inactive” each time. Also, the Potency entry in assay [15] and in [16] was “inactive” each time.

Regarding `CC1=C(/C=C/C(C)=C/C=C/C(C)=C/C(=O)Nc2ccc(O)cc2)C(C)(C)CCC1`, the Potency result in assay [1], in [4], in [6], in assay [7], in [8] and in assay [9] was “inactive” each time. Also, the Potency entry in [18], in assay [10], in assay [11], in [12], in assay [13] and in assay [14] was “inactive” in each case. The Potency entry in assay [15] and in assay [16] was “inactive” throughout. In addition, the Potency in assay [2] is 29.8 µM (active) and 62.7 µM (active); in assay [3] it was 23.7 µM (active) and 28 µM (active).

For the compound `N[C@@H](CSSC[C@H](N)C(=O)O)C(=O)O`, the Potency result in assay [1], in assay [2], in assay [3], in assay [4], in assay [6] and in assay [7] was “inactive” throughout. Also, the Potency entry in assay [8], in [9], in assay [18], in assay [10], in [11] and in [12] was “inactive” each time. The Potency entry in assay [13], in assay [14], in assay [15], in [16] and in assay [17] was “inactive” each time.

Consider `CC(C)=C1CC[C@@H](C)CC1=O`, for which the Potency entry in [1], in assay [2], in [3], in assay [4], in [6] and in assay [7] was “inactive” in each case. Besides, the Potency result in assay [8], in assay [9], in assay [18], in [10], in assay [11] and in assay [12] was “inactive” in each case. Besides, the Potency result in [13], in assay [14], in assay [15] and in [16] was “inactive” throughout.

For `CC(=O)Oc1ccc(C2(c3ccc(OC(C)=O)cc3)Oc3ccccc3NC2=O)cc1`, the Potency result in [1], in assay [2], in assay [3], in assay [4], in assay [6] and in assay [7] was “inactive” in each case. In addition, the Potency entry in assay [8], in assay [9], in [18], in [10], in [11] and in [12] was “inactive” in each case. For the same compound, the Potency entry in [13], in [14], in assay [15] and in assay [16] was “inactive” throughout. Further, the Potency in assay [19] is 19 µM (active).

Regarding `CN1CCN(C2Cc3ccccc3Sc3ccc(Cl)cc32)CC1` (stereo not given), the Potency result in assay [1], in [3], in assay [4], in assay [6], in assay [7] and in [8] was “inactive” each time. Also, the Potency entry in assay [9], in assay [18], in assay [10], in [11], in assay [12] and in [13] was “inactive” in each case. In addition, the Potency entry in assay [14], in assay [15] and in assay [16] was “inactive” throughout. The Potency in assay [2] was 29.8 µM (active).

With `CCC(C)(C)c1cc(O)c(C(C)(C)CC)cc1O`, the Potency result in assay [1], in assay [4], in [6], in assay [7], in assay [8] and in assay [9] was “inactive” in each case. The Potency result in [18], in assay [10], in assay [11], in assay [12], in assay [13] and in assay [14] was “inactive” each time. Further, the Potency entry in assay [15], in [16] and in [17] was “inactive” in each case. The Potency in assay [2] was 43.3 µM (active); in assay [3], 48.6 µM (active).

Consider `O=C(O)c1cccc(Cl)n1`, for which the Potency entry in assay [1], in assay [2], in assay [3], in assay [4], in assay [6] and in assay [7] was “inactive” each time. For the same compound, the Potency entry in assay [8], in assay [9], in assay [18], in [10], in assay [11] and in assay [12] was “inactive” each time. Also, the Potency result in [13], in assay [14], in [15] and in [16] was “inactive” throughout.

In the case of `C[Si](C)(C)Cl`, the Potency result in assay [1], in [2], in assay [3], in assay [4], in assay [6] and in [7] was “inactive” each time. The Potency result in assay [8], in assay [9], in assay [18], in assay [10], in [11] and in assay [12] was “inactive” each time. In addition, the Potency entry in assay [14], in assay [15], in [16] and in [19] was “inactive” each time.

Consider `CCCCCCCC/C=C/CCCOC(C)=O`, for which the Potency result in assay [1], in assay [2], in [3], in [4], in assay [6] and in assay [7] was “inactive” in each case. In addition, the Potency entry in assay [8], in assay [9], in [18], in assay [10], in assay [11] and in [12] was “inactive” throughout. Further, the Potency entry in assay [13], in [14], in [15] and in [16] was “inactive” throughout.

On to `CCCSS/C(CCO)=C(\C)N(C=O)Cc1cnc(C)nc1N`, for which the Potency entry in [1], in assay [2], in assay [3], in assay [4], in [5] and in [6] was “inactive” each time. Further, the Potency entry in assay [7], in [8], in assay [9], in assay [10], in assay [11] and in assay [12] was “inactive” each time. Moreover, the Potency entry in assay [13], in assay [14], in [15] and in assay [16] was “inactive” each time.

With `COC(=O)NCCC[Si](OC)(OC)OC`, the Potency entry in assay [1], in [2], in [3], in assay [4], in [6] and in [7] was “inactive” in each case. For the same compound, the Potency result in assay [8], in [9], in assay [18], in assay [10], in assay [11] and in assay [12] was “inactive” each time. Also, the Potency result in assay [13], in [14], in [15] and in assay [16] was “inactive” throughout.

As to `O=Nc1ccc(NO)cc1`, the Potency result in assay [1], in assay [2], in assay [3], in assay [4], in [6] and in assay [8] was “inactive” in each case. Besides, the Potency entry in assay [9], in assay [18], in assay [10], in assay [11], in [12] and in [13] was “inactive” throughout. Further, the Potency entry in [15] and in assay [16] was “inactive” throughout. The Potency in [5] was 50.5 µM (active).

Source of the values: PubChem BioAssay (Tox21).
